In the library only some 3.5% were active in any assay of this set; here they are far more common.
TRb SRC2 PPI: qHTS for Inhibitors of the Interaction of Thyroid Hormone Receptor and Steroid Receptor Coregulator 2; Potency, µM (top dose mostly 106 µM), most hits filed as inhibitors; AID 1469, 2008; Thyroid hormone receptor beta (Homo sapiens), P10828; TRbeta-SRC2 peptide binding, fluorescence polarization; receptor liganded with 1 µM T3; 280,000 tested, 0.065% active; note: nearly all actives have a fitted effect of over 50% in size
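Binding of a 20-amino-acid Texas Red SRC2 peptide (20 nM) to TRb ligand-binding domain (0.6 uM) with agonist T3 at 1 uM was followed by fluorescence polarization after a 5 hr room-temperature incubation.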
TR SRC2 fluor cs: Total Fluorescence Counterscreen for Inhibitors of the Interaction of Thyroid Hormone Receptor and Steroid Receptor Coregulator 2 | Potency, µM (titrated, usually from 106 µM) | 280,000 tested, 0.29% active | TRb/SRC2 Texas Red total fluorescence interference; active = well fitted curve in either direction with a large enough effect; inconclusive = small, poorly fitted or top-dose-only effect
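Human TRb ligand-binding domain at 0.6 uM with 20 nM Texas Red SRC2 peptide in Tris buffer containing 1 uM T3 and 5% DMSO, incubated with compound 5 h at ambient temperature. Total fluorescence (555/632 nm) calculated as parallel + 2 × perpendicular.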
Tau fluor cs: Counterscreen qHTS for Inhibitors of Tau Fibril Formation, Fluorescence Polarization; tau K18 P301L Alexa594 fluorescence, heparin fibrillization; AID 1463, 2008; 280,000 tested, 0.93% active; Potency, µM (titrated, usually from 57.7 µM); note: nearly all actives have a fitted effect of over 55% in size
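Human tau K18 P301L (15 uM unlabeled, 0.24 uM Alexa 594-labeled) in 100 mM sodium acetate pH 7 with 20 uM heparin, 6 hr at 37 C. ThT 30 uM added, 1 hr ambient; Alexa 594 FP and total fluorescence read at 555/632 nm.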
Tau FP inhib: qHTS for Inhibitors of Tau Fibril Formation, Fluorescence Polarization; Microtubule-associated protein tau (Homo sapiens), P10636; 280,000 tested, 0.39% active; AID 1468, 2008; K18 P301L tau heparin fibrillization, Alexa594 FP, 6 h; Potency, µM (highest dose often 57.7 µM), hits mostly inhibitors; note: nearly all actives have a fitted effect of over 55% in size
Target sequence (P10636 561-689 P618L limits assumed): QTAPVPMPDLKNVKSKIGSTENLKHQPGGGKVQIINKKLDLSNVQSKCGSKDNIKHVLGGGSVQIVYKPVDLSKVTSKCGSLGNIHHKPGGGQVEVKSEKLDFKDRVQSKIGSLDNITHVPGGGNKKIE
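K18 P301L tau (15 uM unlabeled/0.24 uM Alexa 594-labeled, final) + compound + heparin 20 uM final; 100 mM NaOAc pH 7; 6 hr 37 C; ThT 30 uM final added, 1 hr RT; FP ex 555/em 632 nm.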
Tau ThT inhib: qHTS for Inhibitors of Tau Fibril Formation, Thioflavin T Binding | Potency, µM (titrated, usually from 57.4 µM), most hits filed as inhibitors | recombinant tau K18 P301L (four-repeat tau fragment), heparin-induced fibrillization, ThT fluorescence | 270,000 tested, 2.1% active | AID 1460, 2008 | Microtubule-associated protein tau (Homo sapiens), P10636; note: nearly all actives have a fitted effect of over 55% in size
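Tau K18 P301L fragment (15 uM unlabeled plus 0.24 uM Alexa 594-labeled) in 100 mM sodium acetate pH 7 with compound, fibrillization induced by 20 uM heparin for 6 hr at 37 C. Thioflavin T (30 uM) added, fluorescence read after 1 hr (ex 450, em 510 nm).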
KDM4E inh: qHTS Assay for Inhibitors of Human Jumonji Domain Containing 2E (JMJD2E). 230,000 tested, 1.6% active. AID 2147, 2009. Lysine-specific demethylase 4E (Homo sapiens), B2RXH2. JMJD2E catalytic domain, FDH-coupled NADH fluorescence (FDH is formaldehyde dehydrogenase). Potency, µM (highest dose often 57.1 µM), usual class: inhibitors; active = well fitted inhibition curve with a large enough effect, not every such curve was filed as active; inconclusive = small, poorly fitted or top-dose-only effect, or another doubt; inactive = no such curve, though single readings can be large or run the other way; note: nearly all actives have a fitted effect of over 50% in size
Target sequence (B2RXH2 1-337 limits assumed): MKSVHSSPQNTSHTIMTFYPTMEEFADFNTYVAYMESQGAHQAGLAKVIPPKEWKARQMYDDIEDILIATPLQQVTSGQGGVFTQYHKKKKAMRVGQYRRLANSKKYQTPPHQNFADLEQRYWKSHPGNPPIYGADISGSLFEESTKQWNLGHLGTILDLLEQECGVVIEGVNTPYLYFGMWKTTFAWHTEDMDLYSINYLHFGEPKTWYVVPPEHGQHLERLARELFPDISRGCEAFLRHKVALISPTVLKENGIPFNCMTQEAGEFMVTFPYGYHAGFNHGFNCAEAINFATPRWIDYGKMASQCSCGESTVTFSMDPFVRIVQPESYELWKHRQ
Numbers stand for hits; 0 = inactive; ? = inconclusive; - = not tested or not shown; [ ] = remark or other dose. Unless noted, calls come from the whole dose curve; as a rule, active = well fitted curve in the direction sought with a large enough effect; inconclusive = small, poorly fitted or top-dose-only effect, or another doubt; inactive = no such curve, though single readings can be large; an effect the other way counts as inactive or inconclusive.

SMILES | TRb SRC2 PPI | TR SRC2 fluor cs | Tau fluor cs | Tau FP inhib | Tau ThT inhib | KDM4E inh
NC(=O)CNC(=O)[C@@H]1CC2(CC(c3cccc(Br)c3)=NO2)CN1C(=O)c1ccc(Br)cc1 (stereo partly specified) | 0 | 0 | 0 | 0 | ? | 0
CCOC(=O)CC1C(=O)NCCN1C(=O)c1cc2c(=O)n3cccc(C)c3nc2s1 (stereo unspecified) | 0 | 0 | 0 | 0 | 0 | ?
CCOC(=O)c1cc(-c2ccccc2)n(CCCC(=O)Nc2ccc(C)c(C)c2)c1C | 0 | 0 | 0 | 0 | 0 | -
O=C(CCc1ccc(O)cc1)c1c(O)cc(O)cc1O[C@H]1OC(CO)C(O)C(O)C1O (stereo partly specified) | 0 | ? | 0 | 0 | ? | ?
CCc1ccc2oc(-c3cc(N)ccc3Cl)nc2c1 | 0 | 0 | 14.1µM[quencher] | 0 | ? | ?
CCCC(=O)NC(c1ccccc1OC)c1ccc2cccnc2c1O (stereo unspecified) | 0 | 0 | 0 | 0 | 0 | 32µM
Cc1ccc(OCC(=O)Nc2ccc(S(=O)(=O)N(Cc3ccccc3)c3ccccc3)cc2)cc1 | 0 | ? | 0 | ? | 0 | -
COc1ccc(/C=C/C=C2\NC(=S)NC2=O)cc1 | 0 | 0 | 0 | 0 | 2µM | 0
Cc1ccccc1NC(=O)/C=C/c1ccc([N+](=O)[O-])s1 | 0 | 0 | ? | ? | 13µM | 0
CCCCC(=O)NC(c1ccccc1OC)c1ccc2cccnc2c1O (stereo unspecified) | 0 | 0 | 0 | 0 | - | ?
O=C1S/C(=C\C=C\c2ccco2)C(=O)N1c1ccc(O)cc1 | 0 | 0 | 15.8µM[quencher] | ? | 14.1µM | 0
C=CCN1C(=O)/C(=C2/C(=O)N(CC(=O)O)c3ccccc32)S/C1=N/c1nccs1 | 0 | 0 | ? | 0 | 7.08µM | 0
Cn1c(=O)c2[nH]c(N=NNc3ccccc3F)nc2n(C)c1=O | 0 | 0 | ? | ? | 14µM | ?
Clc1ccccc1/C=N/NC1=Nc2cccc3cccc1c23 | 0 | 0 | 0 | 0 | 2µM | 0
Cc1ccc(Cl)cc1N1CCN(C(=O)c2cc(S(=O)(=O)N3CCCC3)c[nH]2)CC1 | 0 | 0 | ? | 0 | ? | -
Cc1[nH]c(=O)c(C#N)cc1-c1ccc2nccn2c1 | 0 | 0 | 0 | 0 | 0 | 0
COc1ccc(C2CC(c3ccccc3)=NN2C(=O)c2cccs2)cc1 (stereo unspecified) | 0 | 0 | 7.9µM[quencher] | ? | 0 | 0
CCN1CCN(Cc2ccc(NC(=O)c3cc(NC(=O)C(=O)c4c[nH]c5ccccc45)cc(OC)c3)cc2C(F)(F)F)CC1 | 0 | 0 | ? | 14.1µM | 0 | 0
CCc1cc(SC#N)cc(C)c1N | 0 | 0 | 0 | ? | 14.1µM | 0
Cn1nc(-c2ccccc2)cc1NC(=O)Nc1ccc(C(C)(C)C)cc1 | 0 | 0 | 13µM[quencher] | 28µM | 0 | 0
CCc1ccc2oc(-c3cc(N)ccc3O)nc2c1 | 0 | 0 | ? | 0 | ? | ?
Cc1cccc(CS(=O)(=O)c2ncc(Cl)c(C(=O)Nc3nc4ccc(F)cc4s3)n2)c1 | 0 | 0 | 0 | 0 | 10µM | -
Cc1ccc(NC(=O)c2ccc(NCCCN3CCC(C)CC3)c([N+](=O)[O-])c2)cc1F | 0 | 0 | 0 | 0 | ? | 0
O=C(CSc1nc2ccccc2s1)c1cc2ccccc2o1 | 0 | 0 | 0 | 0 | 0 | 0
CCN(CC)CC(=O)Nc1cccc2c1C(=O)c1ccccc1C2=O | 0 | 0 | 0 | 0 | 0 | 0
O=C1C2=C(c3ccccc31)[N+](=O)[C@@H]1CCCC[C@@H]1N2[O-] | 0 | 0 | 0 | ? | ? | 0
COc1ccc(C(=O)c2ccccc2)c(O)c1O | 0 | 0 | 0 | 0 | ? | 22.4µM

Screening results as filed in PubChem.
